# Assay results: PubChem BioAssay AID1159580 (chemical genetic matrix, 2015)
# The campaign covered roughly 5,500 compounds. About 2,000 (36%) were called active. Roughly 18% stayed inconclusive and do not appear here. The list shows a part of the results. A number with no mark means an inactive call. Rule as the data show it: active = normalized growth mostly below about 0.91 (no sharp cut-off); inconclusive = no clear call, values can overlap the other calls; inactive = mostly above about 0.92.
# Assay: chemical genetic growth profiling, strain panel (AID 1159580);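 also: tested at 20 µM; growth read once vehicle control cultures reached saturation at 30 °C; 1 = growth at the plate median or of vehicle wells; lower values mean less growth of the strain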
# Details: growth OD
smiles,measurement,setting,value
CC1=NN(c2ccccc2)C(=O)C1,normalized growth,"S. cerevisiae deletion strains, locus YJR075W, strain HOC1, active compounds read low",0.979
same,normalized growth,"S. cerevisiae deletion strains, locus YKL009W, strain mrt4, active compounds read low",0.991
same,normalized growth,"S. cerevisiae deletion strains, locus YKL068W, active compounds read low",0.98
same,normalized growth,"S. cerevisiae deletion strains, locus YKL085W, strain MDH1 (second series), active compounds read low",0.963
same,normalized growth,"S. cerevisiae deletion strains, locus YKL085W, strain MDH1, active compounds read low",0.963
same,normalized growth,"S. cerevisiae deletion strains, locus YKL160W, strain elf1, active compounds read low",0.951
same,normalized growth,"S. cerevisiae deletion strains, locus YKL190W, strain CNB1, active compounds read low",0.994
same,normalized growth,"S. cerevisiae deletion strains, locus YKR001C, strain vps1, active compounds read low",0.961
same,normalized growth,"S. cerevisiae deletion strains, locus YKR026C, strain gcn3, active compounds read low",0.994
same,normalized growth,"S. cerevisiae deletion strains, locus YKR091W, strain srl3, active compounds read low",0.986
same,normalized growth,"S. cerevisiae deletion strains, locus YLL001W, strain dnm1, active compounds read low",0.951
same,normalized growth,"S. cerevisiae deletion strains, locus YLL026W, active compounds read low",0.984
same,normalized growth,"S. cerevisiae deletion strains, locus YLL041C, strain sdh2, active compounds read low",0.99
same,normalized growth,"S. cerevisiae deletion strains, locus YLR027C, strain aat2, active compounds read low",0.994
same,normalized growth,"S. cerevisiae deletion strains, locus YLR039C, strain RIC1, active compounds read low",0.782
same,normalized growth,"S. cerevisiae deletion strains, locus YLR058C, strain SHM2, active compounds read low",0.965
same,normalized growth,"S. cerevisiae deletion strains, locus YLR102C, strain apc9, active compounds read low",1
same,normalized growth,"S. cerevisiae deletion strains, locus YLR221C, strain rsa3, active compounds read low",0.961
same,normalized growth,"S. cerevisiae deletion strains, locus YLR258W, strain gsy2, active compounds read low",0.957
same,normalized growth,"S. cerevisiae deletion strains, locus YLR262C, strain YPT6 (second series), active compounds read low",0.915
same,normalized growth,"S. cerevisiae deletion strains, locus YLR262C, strain YPT6, active compounds read low",0.725
same,normalized growth,"S. cerevisiae deletion strains, locus YLR268W, strain sec22, active compounds read low",0.908
same,normalized growth,"S. cerevisiae deletion strains, locus YLR320W, strain mms22, active compounds read low",0.962
same,normalized growth,"S. cerevisiae deletion strains, locus YLR330W, strain CHS5, active compounds read low",0.988
same,normalized growth,"S. cerevisiae deletion strains, locus YLR342W, strain FKS1 (second series), active compounds read low",0.832
same,normalized growth,"S. cerevisiae deletion strains, locus YLR342W, strain FKS1, active compounds read low",0.987
same,normalized growth,"S. cerevisiae deletion strains, locus YLR357W, strain rsc2, active compounds read low",1
same,normalized growth,"S. cerevisiae deletion strains, locus YLR370C, strain arc18, active compounds read low",0.987
same,normalized growth,"S. cerevisiae deletion strains, locus YLR371W, strain rom2, active compounds read low",0.913
same,normalized growth,"S. cerevisiae deletion strains, locus YLR384C, strain iki3, active compounds read low",0.982
same,normalized growth,"S. cerevisiae deletion strains, locus YLR418C, strain cdc73, active compounds read low",0.78 (active)
same,normalized growth,"S. cerevisiae deletion strains, locus YML016C, strain PPZ1, active compounds read low",0.979
same,normalized growth,"S. cerevisiae deletion strains, locus YML032C, strain rad52, active compounds read low",0.922
same,normalized growth,"S. cerevisiae deletion strains, locus YML120C, strain ndi1, active compounds read low",0.974
same,normalized growth,"S. cerevisiae deletion strains, locus YML124C, strain tub3, active compounds read low",0.984
same,normalized growth,"S. cerevisiae deletion strains, locus YMR058W, strain fet3, active compounds read low",0.922
same,normalized growth,"S. cerevisiae deletion strains, locus YMR078C, strain ctf18, active compounds read low",0.969
same,normalized growth,"S. cerevisiae deletion strains, locus YMR125W, strain sto1, active compounds read low",0.998
same,normalized growth,"S. cerevisiae deletion strains, locus YMR129W, active compounds read low",0.996
same,normalized growth,"S. cerevisiae deletion strains, locus YMR205C, strain PFK2, active compounds read low",0.958
same,normalized growth,"S. cerevisiae deletion strains, locus YMR223W, strain ubp8, active compounds read low",0.925
same,normalized growth,"S. cerevisiae deletion strains, locus YMR231W, strain pep5, active compounds read low",0.984
same,normalized growth,"S. cerevisiae deletion strains, locus YMR263W, strain SAP30, active compounds read low",0.97
same,normalized growth,"S. cerevisiae deletion strains, locus YMR307W, strain GAS1, active compounds read low",0.7
same,normalized growth,"S. cerevisiae deletion strains, locus YNL067W, strain RPL9B, active compounds read low",0.992
same,normalized growth,"S. cerevisiae deletion strains, locus YNL071W, strain lat1, active compounds read low",0.922
same,normalized growth,"S. cerevisiae deletion strains, locus YNL128W, strain TEP1, active compounds read low",0.969
same,normalized growth,"S. cerevisiae deletion strains, locus YNL209W, strain ssb2, active compounds read low",0.993
same,normalized growth,"S. cerevisiae deletion strains, locus YNL233W, strain BNI4, active compounds read low",0.993
same,normalized growth,"S. cerevisiae deletion strains, locus YNL248C, strain rpa49, active compounds read low",0.973
same,normalized growth,"S. cerevisiae deletion strains, locus YNL250W, strain rad50, active compounds read low",0.957
same,normalized growth,"S. cerevisiae deletion strains, locus YNL271C, strain bni1, active compounds read low",0.925
same,normalized growth,"S. cerevisiae deletion strains, locus YNL298W, strain CLA4, active compounds read low",0.951
same,normalized growth,"S. cerevisiae deletion strains, locus YNL307C, strain MCK1, active compounds read low",0.796 (active)
same,normalized growth,"S. cerevisiae deletion strains, locus YNL322C, strain KRE1 (second series), active compounds read low",0.977
same,normalized growth,"S. cerevisiae deletion strains, locus YNL322C, strain KRE1, active compounds read low",0.985
same,normalized growth,"S. cerevisiae deletion strains, locus YNR049C, strain mso1, active compounds read low",0.992
same,normalized growth,"S. cerevisiae deletion strains, locus YNR052C, strain pop2, active compounds read low",0.942
same,normalized growth,"S. cerevisiae deletion strains, locus YOL006C, strain TOP1, active compounds read low",0.997
same,normalized growth,"S. cerevisiae deletion strains, locus YOL012C, strain htz1",0.753
same,normalized growth,"S. cerevisiae deletion strains, locus YOL147C, strain pex11, active compounds read low",0.979
same,normalized growth,"S. cerevisiae deletion strains, locus YOR001W, strain rrp6, active compounds read low",0.972
same,normalized growth,"S. cerevisiae deletion strains, locus YOR061W, strain CKA2, active compounds read low",0.98
same,normalized growth,"S. cerevisiae deletion strains, locus YOR069W, strain VPS5, active compounds read low",0.982
same,normalized growth,"S. cerevisiae deletion strains, locus YOR070C, strain gyp1, active compounds read low",0.995
same,normalized growth,"S. cerevisiae deletion strains, locus YOR080W, strain dia2, active compounds read low",0.97
same,normalized growth,"S. cerevisiae deletion strains, locus YOR083W, strain WHI5, active compounds read low",0.939
same,normalized growth,"S. cerevisiae deletion strains, locus YOR106W, strain vam3, active compounds read low",0.959
same,normalized growth,"S. cerevisiae deletion strains, locus YOR136W, strain idh2, active compounds read low",0.966
same,normalized growth,"S. cerevisiae deletion strains, locus YOR144C, strain elg1, active compounds read low",0.988
same,normalized growth,"S. cerevisiae deletion strains, locus YOR184W, strain ser1, active compounds read low",0.927
same,normalized growth,"S. cerevisiae deletion strains, locus YOR265W, strain rbl2, active compounds read low",0.988
same,normalized growth,"S. cerevisiae deletion strains, locus YOR270C, strain vph1, active compounds read low",1.03
same,normalized growth,"S. cerevisiae deletion strains, locus YOR290C, strain snf2, active compounds read low",0.938
same,normalized growth,"S. cerevisiae deletion strains, locus YOR316C, strain cot1, active compounds read low",0.984
same,normalized growth,"S. cerevisiae deletion strains, locus YPL051W, strain arl3, active compounds read low",0.954
same,normalized growth,"S. cerevisiae deletion strains, locus YPL078C, strain atp4, active compounds read low",0.971
same,normalized growth,"S. cerevisiae deletion strains, locus YPL106C, strain sse1, active compounds read low",1.01
same,normalized growth,"S. cerevisiae deletion strains, locus YPL240C, strain hsp82, active compounds read low",0.987
same,normalized growth,"S. cerevisiae deletion strains, locus YPL241C, strain CIN2, active compounds read low",0.986
same,normalized growth,"S. cerevisiae deletion strains, locus YPR119W, strain clb2, active compounds read low",0.987
same,normalized growth,"S. cerevisiae deletion strains, locus YPR141C, strain kar3, active compounds read low",0.947
same,normalized growth,"S. cerevisiae deletion strains, locus YPR163C, strain tif3, active compounds read low",0.968
same,normalized growth,"S. cerevisiae deletion strains, locus YPR167C, strain met16, active compounds read low",0.969
same,normalized growth,"S. cerevisiae deletion strains, strain wtn01, active compounds read low",0.928
same,normalized growth,"S. cerevisiae strains, strain wild type, active compounds read low",0.98
